# Compounds with a hit are over-represented: about 8.8% of the library has one in this group of screens.
# KB-V1 MDR tox: qHTS assay for MDR1-selective chemotherapeutics: Primary screen using the drug-selected MDR subline cells KB-V1; KB-V1 MDR cells viability, CellTiter-Glo, 72 h; Potency, µM (series often up to 46.1 µM), most hits filed as cytotoxic; actives 3.4% (n = 400,000); AID 1347076, 2019; note: potency is the fitted concentration of half-maximal effect; nearly all actives have a fitted effect of over 60% in size
#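 Compound-treated KB-V1 multidrug-resistant cells, 72 h, 37 degrees C; viability by CellTiter-Glo. Fitted qHTS curves give the values.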
# KB-3-1 tox: qHTS assay for MDR1-selective chemotherapeutics: Primary screen using the parental adenocarcinoma cell KB-3-1 | KB-3-1 viability, CellTiter-Glo ATP luminescence, 72 h | Potency, µM (doses to about 46.1 µM), most hits filed as cytotoxic | actives 1.4% (n = 400,000); note: potency is the fitted concentration of half-maximal effect; nearly all actives have a fitted effect of over 60% in size
#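 Here the drug-naive KB-3-1 line serves as comparator for MDR sub-line selectivity; cells received compound titrations, 72 h at 37 °C, then CellTiter-Glo readout.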
# HT1080 IDH1KD tx: qHTS for induction of synthetic lethality in tumor cells producing 2HG: qHTS for the HT-1080-IDH1KD cell line. Potency, µM (series often up to 46.1 µM), inactives show top-dose activity, negative = toxicity, most hits filed as cytotoxic. HT-1080 IDH1 knockdown viability, ATP luminescence, 48 h. actives 2% (n = 360,000);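 note: potency is the fitted concentration of half-maximal effect; 0% = DMSO wells and -100% = cell-free medium wells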
#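 CellTiter-Glo luminescence after 48 h compound exposure at 37 degrees C of IDH1-knockdown HT-1080 cells in 5% FBS RPMI. %Activity scaled between DMSO wells and cell-free media wells, with curves fitted and assigned curve classes.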
# IL-1B inflam inh: qHTS for Inhibitors of Inflammasome Signaling: IL-1-beta AlphaLISA Primary Screen | AID 743279, 2014 | THP-1 LPS/ATP IL-1B secretion, AlphaLISA, 16 h; stronger effect = lower value | activity change, % at 57.5 µM | actives 4.7% (n = 360,000); in the data active = activity change below about -50%; inconclusive = mostly about -30% to -49%
#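 Secreted IL-1B measured by AlphaLISA bead assay after 16 h compound exposure of THP-1 cells; compounds (final up to 57.5 uM) added 1 h before LPS (250 ng/mL) and ATP (1.25 mM) stimulation; lower signal means less secretion.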
# HT1080-NT tox: qHTS for induction of synthetic lethality in tumor cells producing 2HG: qHTS for the HT-1080-NT fibrosarcoma cell line; HT-1080-NT fibrosarcoma viability, CellTiter-Glo ATP luminescence, 48 h; actives 1.6% (n = 360,000); Potency, µM (top dose mostly 46.1 µM), for the others: at the highest dose activity, negative = less viability, actives largely listed as cytotoxic;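 note: NT is the 2HG producing partner of a matched IDH1 knockdown line; potency is the fitted concentration of half-maximal effect; 0% = DMSO-treated cells and -100% = media-only wells without cells; nearly all actives have a fitted effect of over 55% in size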
#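 750 cells/well, RPMI + 5% FBS; 2 h settle, compound pin-transfer, 48 h at 37 degrees C. CellTiter-Glo 10 min RT, luminescence. Normalized to DMSO and media-only wells.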
# * = called active by the depositor; i = inactive; ? = inconclusive; · = not tested or not shown; [ ] = dose if it differs, or a comment. Unless noted, calls come from the whole dose curve; as a rule, active = well fitted curve in the direction sought with a large enough effect; inconclusive = small, poorly fitted or top-dose-only effect, or another doubt; inactive = no such curve, though single readings can be large; an effect the other way counts as inactive or inconclusive. Unless noted, % is set by controls: 0 for no effect and ±100 for the full control effect.
SMILES,KB-V1 MDR tox,KB-3-1 tox,HT1080 IDH1KD tx,IL-1B inflam inh,HT1080-NT tox
O=C(CCC(=O)Nc1ccc(Br)cc1)N/N=C/c1ccccc1O,?,?,13µM*,144,10µM*
C=CCNc1nc2cc(-c3ccccc3C)sc2c(=O)n1C,?,21µM*,9.2µM*,58,15µM*
C#CCOCCOCCOCCNc1nc(N2CCN(C(=O)C(Cc3cc4ccccc4[nH]3)n3cc(C(N)Cc4ccc(O)cc4)nn3)CC2)nc(N2CCN(C(=O)C(Cc3cc4ccccc4[nH]3)n3cc(C(N)Cc4ccc(O)cc4)nn3)CC2)n1 (configuration not stated),i,i,?,7,?
Cc1ccc(C)c(S(=O)(=O)N2CCCC2CNC(=O)C(=O)NCc2ccco2)c1 (configuration not stated),i,i,-1%,-6,0%
CCn1c(SCC(N)=O)nnc1-c1cc2c(C)nn(-c3ccccc3)c2s1,13µM*,i,0%,16,-4%
COCC(C)n1c(C)cc(C(=O)COC(=O)c2cc(=O)[nH]c3ccccc23)c1C (configuration not stated),21µM*,i,-5%,-12,1%
CCSC1=NS(=O)(=O)c2ccccc21,?,i,·,·,·
Cc1ccccc1CSCC(=O)c1c(N)n(CC(C)C)c(=O)n(C)c1=O,18µM*,?,-1%[9.24 µM],-7,0%
CCN(CC)C(=O)CSc1nc2sc3c(c2c(=O)n1CCCOC)CCC3,i,i,-3%,-55*,-7%
COc1cccc(-c2cnc(C(O)c3ccc(Cl)cc3C)[nH]2)c1 (configuration not stated),i,i,-19%,12,-16%
O=C(Nc1ccc(F)cc1)C(c1ccnc2ccccc12)N1CCN(CC(=O)N2CCCC2)CC1 (configuration not stated),?,i,1%,17,2%
O=C(COC(=O)COc1ccccc1)Nc1ncc([N+](=O)[O-])s1,i,i,-3%,0,4%
O=C(NCCc1ccccc1)c1cccc(NC(=O)C2CCCC2)c1,i,i,0%,-24,2%
COc1ccc2nc(NC(=O)C3CCCN(S(=O)(=O)c4cccs4)C3)sc2c1 (configuration not stated),i,i,-18%,-59*,-13%
CNC(=O)Cn1nc(-c2ccc(Cl)cc2)c2ccccc2c1=O,i,i,5%,12,13%
O=C(N/N=C/c1cccc2ccccc12)c1cccc(F)c1,?,i,0%,-63*,-1%
CCOC(=O)c1cnc2ccc(OC)cc2c1Nc1ccc2c(c1)OCCO2,?,?,?,25,?
COc1ccc(C(=O)/C(=C/O)N=Nc2ccc(F)cc2)cc1,i,i,?,-99*,?
Cc1ccc(CNCCC2=CCCCC2)cc1,?,?,?,-69*,-2%[9.24 µM]
O=c1cc(C(F)(F)F)[nH]c2ccc(OC(F)(F)F)cc12,?,?,21µM*,·,?
O=C(c1ccccc1Cl)n1nc(-c2ccco2)nc1NCc1cccs1,i,i,·,·,·
OC(c1cc(Cl)cc(Cl)c1)c1ncc(-c2cccc(F)c2)[nH]1 (configuration not stated),i,i,?,?,?
O=C(Nc1nnc(N2CCCCCC2)s1)Nc1cc(F)ccc1F,i,i,·,·,·
Cc1cc(C)n(-c2nc(SCC(=O)O)c3c4c(sc3n2)COC(C)(C)C4)n1,?,i,-19%,54,-2%
Cn1c(SCC(=O)N2CCN(S(=O)(=O)c3ccc(Cl)cc3)CC2)nc2ccccc21,i,i,-14%,-8,-3%
SMILES,KB-V1 MDR tox,KB-3-1 tox,HT1080 IDH1KD tx,IL-1B inflam inh,HT1080-NT tox
Cc1cc(C)n(-c2nc(NCc3cccnc3)c3c4c(sc3n2)COC(C)(C)C4)n1,?,?,23µM*,?,?
N=C1SCC(=O)N1c1ncc(Cc2ccc(F)cc2)s1,i,i,16µM*,-104*,?
CC(=O)Nc1ccc(-c2ccnc3c2CC(C(=O)NCc2ccccc2)O3)cc1 (configuration not stated),1.3µM*,0.065µM*,?,60,?
O=C(OCC(O)CO)c1ccccc1Nc1ccnc2cc(Cl)ccc12 (configuration not stated),?,i,-20%,-83*,-15%
CSCCC(NC(=O)c1ccc(Cl)c([N+](=O)[O-])c1)C(=O)N1CCN(C/C=C/c2ccccc2)CC1 (configuration not stated),i,i,-8%,-103*,-9%
CC(=O)c1ccc2c(c1)C1C=CCC1C(C(=O)O)N2 (configuration not stated),i,i,-1%,-9,-17%
CCOCC(=O)Nc1cc(Cl)ccc1C,i,i,17%,14,29%
CCOc1ccc(CCN2C(=S)N([C@@H](Cc3ccc(O)cc3)CN3CCCC3CN3C(=S)NC[C@@H]3Cc3ccc(O)cc3)C[C@@H]2CC(C)C)cc1 (some centres not stated),i,?,-29%,-69*,-19%
Cc1cc(C)nc(Sc2nc(C)nc3c2oc2ccccc23)n1,?,21µM*,?,?,?
COc1ccc2sc(N(Cc3cccnc3)C(=O)c3cccs3)nc2c1,?,16µM*,·,·,·
CCOc1ccc(N=C2Sc3nc4ccc(C)cc4cc3CN2CCOC)cc1,?,i,3%,-10,5%

# Compound activity as filed in PubChem BioAssay.
